# Test results: PubChem BioAssay (NCI)
# Several values for one entry are separate records, joined by “and”; a condition that tells them apart may be missing. Identical values can stand only once. Compounds without any hit were thinned out: in the full panel of roughly 79,000, 15% have a hit. Unmarked numbers belong to inactive results. Activity calls are given as the source filed them. Cut-off read from the data, not from the text of the source: active = growth inhibition above about 70%; inactive = the rest.
# What was measured:
# [1] = NCI Yeast Anticancer Drug Screen. Data for the mec2-1 strain (AID 157); details: S. cerevisiae mec2-1 strain, hits give high values
# How it was run: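 Test agents were screened against the mec2-1 yeast strain, with defined DNA repair or cell cycle alteration. Growth was scored as inhibition against vehicle-only controls.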
# [2] = NCI Yeast Anticancer Drug Screen. Data for the sgs1 mgt1 strain (AID 161);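 note: 0% = growth of cultures given vehicle only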; details: S. cerevisiae sgs1 mgt1 strain, hits give high values
# How it was run: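 Mutant yeast exposed to compound; growth scored against vehicle-only wells.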
# [3] = NCI Yeast Anticancer Drug Screen. Data for the cln2 rad14 strain (AID 165);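 note: 0% = growth equal to vehicle treated cultures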; details: S. cerevisiae cln2 rad14 strain, hits give high values
# How it was run: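 Growth of compound-exposed yeast (cln2 rad14 genotype) measured and expressed as inhibition relative to vehicle.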
# [4] = NCI Yeast Anticancer Drug Screen. Data for the bub3 strain (AID 167); details: S. cerevisiae bub3 mutant strain, hits give high values
# How it was run: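 Steps: expose the mutant yeast strain to compound; grow alongside vehicle-treated cultures; measure growth; express inhibition against the vehicle cultures.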
# [5] = NCI Yeast Anticancer Drug Screen. Data for the mlh1 rad18 strain (AID 175); details: S. cerevisiae mlh1 rad18 strain growth inhibition, hits give high values
# How it was run: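 In this whole-cell yeast screen, a strain with altered DNA damage repair is challenged with compound, and its growth is measured against matched vehicle-treated controls.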
# [6] = NCI Yeast Anticancer Drug Screen. Data for the rad50 strain (AID 155);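 note: 0% = growth of vehicle-only cultures of the same strain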; details: S. cerevisiae rad50 strain growth inhibition; at 50.0 µM; hits give high values
# How it was run: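 Inhibition values express reduced yeast growth in compound-treated cultures relative to vehicle-treated controls.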
# [7] = at 5.0 µM (retest, dose inferred, filed as 0.5)
# [8] = at 50.0 µM (retest, dose inferred, filed as 5.0)
smiles,measurement,setting,value
C/C(=C\c1ccc(Cl)c(Cl)c1)[N+](=O)[O-],growth inhibition,[1]; [7],12%
same,growth inhibition,[1]; [8],92% (active)
same,growth inhibition,[1]; at 50.0 µM,-9.75%
same,growth inhibition,[2]; [7],27%
same,growth inhibition,[2]; [8],100% (active)
same,growth inhibition,[2]; at 50.0 µM,21%
same,growth inhibition,[3]; [7],5%
same,growth inhibition,[3]; [8],59%
same,growth inhibition,[3]; at 50.0 µM,-14.3%
same,growth inhibition,[4]; [7],14%
same,growth inhibition,[4]; [8],98% (active)
same,growth inhibition,[4]; at 50.0 µM,-4.85%
same,growth inhibition,[5]; [7],8%
same,growth inhibition,[5]; [8],54%
same,growth inhibition,[5]; at 50.0 µM,23.1%
COc1cc2c[n+](C)c3c4cc5c(cc4ccc3c2cc1OC)OCO5,growth inhibition,[6],-11.7%
same,growth inhibition,[1]; at 50.0 µM,-37.5%
same,growth inhibition,[3]; at 50.0 µM,-5.75%
same,growth inhibition,[4]; at 50.0 µM,-26.3%
same,growth inhibition,[5]; at 50.0 µM,-33.6%
[Cu+2].[O-]c1ccc2ccccc2c1N=Nc1ccccc1.[O-]c1ccc2ccccc2c1N=Nc1ccccc1,growth inhibition,[6],-70.1%
same,growth inhibition,[2]; at 50.0 µM,-13.1%
same,growth inhibition,[3]; at 50.0 µM,-15.9%
same,growth inhibition,[4]; at 50.0 µM,2.4%
same,growth inhibition,[5]; at 50.0 µM,-12.2%
CC12CCC3C(CCC4(O)C=CCCC34C=O)C1(O)CC(O)C2c1ccc(=O)oc1 (stereo not given),growth inhibition,[1]; at 50.0 µM,-46.9%
same,growth inhibition,[2]; at 50.0 µM,-12.7%
same,growth inhibition,[3]; at 50.0 µM,-15.8%
same,growth inhibition,[4]; at 50.0 µM,-53.9%
same,growth inhibition,[5]; at 50.0 µM,-16.2%
ClC(OC(Cl)C(Cl)(Cl)Cl)C(Cl)(Cl)Cl (stereo not given),growth inhibition,[6],52%
same,growth inhibition,[2]; at 50.0 µM,30.9%
same,growth inhibition,[3]; at 50.0 µM,20.9%
same,growth inhibition,[4]; at 50.0 µM,46.5%
same,growth inhibition,[5]; at 50.0 µM,26.2%
C#CC(/C=C/Cl)(CC)OC(N)=O (stereo not given),growth inhibition,[1]; [7],4%
same,growth inhibition,[1]; [8],5%
same,growth inhibition,[1]; at 50.0 µM,11.6%
same,growth inhibition,[2]; [7],3%
same,growth inhibition,[2]; [8],5%
same,growth inhibition,[2]; at 50.0 µM,-2%
same,growth inhibition,[3]; [7],6%
same,growth inhibition,[3]; [8],-7%
same,growth inhibition,[3]; at 50.0 µM,75.8% (active)
same,growth inhibition,[4]; [7],0%
same,growth inhibition,[4]; [8],43%
same,growth inhibition,[4]; at 50.0 µM,55.9%
same,growth inhibition,[5]; [7],9%
same,growth inhibition,[5]; [8],16%
same,growth inhibition,[5]; at 50.0 µM,31.2%
CN(C)c1cc(C(C)(C)C)nc(C(C)(C)C)c1,growth inhibition,[1]; at 50.0 µM,-1.1% and -1.8%
same,growth inhibition,[2]; at 50.0 µM,8.6% and 5.1%
same,growth inhibition,[3]; at 50.0 µM,1.25% and -5.95%
same,growth inhibition,[4]; at 50.0 µM,0.3% and -4.75%
same,growth inhibition,[5]; at 50.0 µM,9.05% and 10.4%
CN(C)P1(=S)NCC(C(C)(C)C)CO1 (stereo not given),growth inhibition,[1]; at 50.0 µM,-40.1%
same,growth inhibition,[2]; at 50.0 µM,-10.9%
same,growth inhibition,[3]; at 50.0 µM,11.2%
same,growth inhibition,[4]; at 50.0 µM,18.5%
same,growth inhibition,[5]; at 50.0 µM,-43.4%
CCOC(=O)CC(=O)c1ccccc1,growth inhibition,[6],16.9% and -9.6%
same,growth inhibition,[1]; at 50.0 µM,-17.6% and -2%
same,growth inhibition,[5]; at 50.0 µM,14.1% and -15.7%
NS(=O)(=O)c1ccc([As](=O)(O)O)cc1,growth inhibition,[6],-1.1%
same,growth inhibition,[1]; at 50.0 µM,-3.85%
same,growth inhibition,[3]; at 50.0 µM,-45.5%
same,growth inhibition,[4]; at 50.0 µM,12.2%
same,growth inhibition,[5]; at 50.0 µM,-15.7%
Cc1ccc(O)c(CN2CCN(Cc3cc(C)ccc3O)CC2)c1,growth inhibition,[6],3.1%
same,growth inhibition,[2]; at 50.0 µM,13.2%
same,growth inhibition,[3]; at 50.0 µM,-2.15%
same,growth inhibition,[4]; at 50.0 µM,14.4%
same,growth inhibition,[5]; at 50.0 µM,7.8%
NC(=O)C(CCN1CCCCC1)(c1ccccc1)c1ccccc1,growth inhibition,[6],-9.6%
same,growth inhibition,[1]; at 50.0 µM,-14.9%
same,growth inhibition,[3]; at 50.0 µM,-35.4%
same,growth inhibition,[4]; at 50.0 µM,-8.8%
same,growth inhibition,[5]; at 50.0 µM,-8.25%
CC(=O)SCCC(NC(=S)Nc1ccccc1)P(=O)(Oc1ccccc1)Oc1ccccc1 (stereo not given),growth inhibition,[6],-17.9%
same,growth inhibition,[2]; at 50.0 µM,8.35%
same,growth inhibition,[3]; at 50.0 µM,-11.9%
same,growth inhibition,[4]; at 50.0 µM,-7.1%
same,growth inhibition,[5]; at 50.0 µM,-10.3%
c1ccc2c(c1)cc1ccc3cccc4ccc2c1c34,growth inhibition,[1]; at 50.0 µM,-14.9%
same,growth inhibition,[2]; at 50.0 µM,7.15%
same,growth inhibition,[3]; at 50.0 µM,15.5%
same,growth inhibition,[4]; at 50.0 µM,14.4%
same,growth inhibition,[5]; at 50.0 µM,9.9%
CCCCCCCCCCC[CH2][Hg][CH2]CCCCCCCCCCC,growth inhibition,[6],9.8%
same,growth inhibition,[2]; at 50.0 µM,4%
same,growth inhibition,[3]; at 50.0 µM,-4.65%
same,growth inhibition,[4]; at 50.0 µM,4.55%
same,growth inhibition,[5]; at 50.0 µM,-4.3%
CC12CCC(O)CC1CCC1C2CCC2(C)C(c3ccc(=O)oc3)CC3OC312 (stereo not given),growth inhibition,[1]; at 50.0 µM,31.5%
same,growth inhibition,[2]; at 50.0 µM,66.5%
same,growth inhibition,[3]; at 50.0 µM,48.5%
same,growth inhibition,[4]; at 50.0 µM,48.6%
same,growth inhibition,[5]; at 50.0 µM,60.9%
O=C1NC(=O)C(CC(Br)CBr)(c2ccccc2)C(=O)N1 (stereo not given),growth inhibition,[6],16.6%
same,growth inhibition,[2]; at 50.0 µM,20.8%
same,growth inhibition,[3]; at 50.0 µM,11.4%
same,growth inhibition,[4]; at 50.0 µM,-0.75%
same,growth inhibition,[5]; at 50.0 µM,11.2%
CC/C(=C/c1ccc(OC)cc1)[N+](=O)[O-],growth inhibition,[1]; [7],35%
same,growth inhibition,[1]; [8],100% (active)
same,growth inhibition,[1]; at 50.0 µM,99.7% (active)
same,growth inhibition,[3]; [7],20%
same,growth inhibition,[3]; [8],100% (active)
same,growth inhibition,[3]; at 50.0 µM,99% (active)
same,growth inhibition,[4]; [7],49%
same,growth inhibition,[4]; [8],99% (active)
same,growth inhibition,[4]; at 50.0 µM,99.3% (active)
same,growth inhibition,[5]; [7],40%
same,growth inhibition,[5]; [8],99% (active)
same,growth inhibition,[5]; at 50.0 µM,99.2% (active)
